A short description of assay [1]: Cell Viability - LYMP1-002 - Assay at 16 hr (AID 948). The method in brief:
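Acute cytotoxicity is scored as a concentration-dependent fall in intracellular ATP in a human lymphoblastoid line (LYMP1-002) after 16 hr compound exposure at 37 C, measured by luciferase luminescence.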

Assay [2] is described as follows: MultiTox-Fluor Cytotoxicity Assay - LYMP1-002 - Live Cells (AID 955).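 Note: cells exposed to compound for 16 hours.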 The method in brief: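 Cells were seeded at 2500 per well and incubated 5 hr. Compounds were then added for 16 hr at 37 C, followed by MultiTox-Fluor reagent for 60 min at room temperature and fluorescence reading of viable-cell protease signal.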
Assay [3] is described as follows: MultiTox-Fluor Cytotoxicity Assay - LYMP1-002 - Dead Cells (AID 960).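 Note: cells exposed to compound for 16 h at 37 °C; nearly all actives have a fitted effect of over 60% in size.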 The method in brief:
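Cells were plated, rested 5 hr, then treated with compound dilution series for 16 hr at 37 C. After adding substrate reagent and 60 min at room temperature, dead-cell protease fluorescence gave concentration-response curves fitted by the Hill equation.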

Assay [4] can be described thus: MultiTox-Fluor Cytotoxicity Assay - LYMP1-003 - Dead Cells (AID 961).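 Note: cells exposed to compound for 16 h at 37 °C; nearly all actives have a fitted effect of over 70% in size.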 The method in brief:
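Acute toxicity is scored as increased dead-cell protease activity in human lymphoblastoid LYMP1-003 cells after 16 h compound exposure in complete culture medium. Activity is normalized to DMSO basal and 15 uM tetraoctylammonium bromide as full response.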

Assay [5] is described as follows: MultiTox-Fluor Cytotoxicity Assay - LYMP1-003 - Live Cells (AID 962).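 Note: cells exposed to compound for 16 hours at 37 °C; cytotoxic hits lower the live-cell protease signal.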 A digest of the protocol:
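Acute cytotoxicity is scored as a drop in live-cell protease activity in human lymphoblastoid LYMP1-003 cells after 16 hr compound exposure at 37 C. AC50 values come from Hill-equation modelling of concentration-response data.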

Assay [6] is described as follows: Cell Viability - LYMP1-003 - Assay at 24 hr (AID 963). Note: potency is the fitted concentration of half-maximal effect. A digest of the protocol:
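Cytotoxicity is scored as a concentration-dependent fall in ATP-linked luciferase signal in human lymphoblastoid LYMP1-003 cells treated 24 hr at 37 C in complete culture medium.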

Assay [7] can be described thus: Cell Viability - LYMP1-003 - Assay at 40 hr (AID 964). Note: nearly all actives have a fitted effect of over 60% in size. Note: potency is the fitted concentration of half-maximal effect. The method in brief:
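Luminescent ATP signal (CellTiter-Glo) served as the viability read-out after 40 hr compound treatment of human lymphoblastoid LYMP1-003 cells at 37 C. Decreases in ATP were fitted with the Hill equation to give AC50.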

Assay [8] in a line: Cell Viability - LYMP2-003 (AID 965).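 Note: cells exposed to compounds for 24 h before reading; nearly all actives have a fitted effect of over 50% in size.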 Note: potency is the fitted concentration of half-maximal effect. A digest of the protocol:
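Acute cytotoxicity is scored as a concentration-dependent drop in intracellular ATP, measured by luciferase luminescence in human lymphoblastoid cells treated for 24 hours at 37 C. AC50 values derive from Hill-equation modelling.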

The nature of assay [9]: Cell Viability - LYMP2-004 (AID 966). Note: nearly all actives have a fitted effect of over 65% in size. Note: potency is the fitted concentration of half-maximal effect. A digest of the protocol: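 qHTS cytotoxicity: human lymphoblastoid line, 24 hr compound treatment, 37 C, complete medium. Viability read as cellular ATP via luciferase luminescence; tetraoctylammonium bromide served as positive control.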
The nature of assay [10]: Cell Viability - LYMP2-005 (AID 967). Note: potency is the fitted concentration of half-maximal effect. A digest of the protocol:
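qHTS viability screen in LYMP2-005 cells: 24 h at 37 C with compound, ATP luminescence via CellTiter-Glo, AC50 from Hill curves.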

The nature of assay [11]: Cell Viability - LYMP2-009 (AID 968). Note: nearly all actives have a fitted effect of over 55% in size. Note: potency is the fitted concentration of half-maximal effect.
A short description of assay [12]: Cell Viability - LYMP2-011 (AID 969). Note: nearly all actives have a fitted effect of over 60% in size. Note: potency is the fitted concentration of half-maximal effect. The method in brief: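 In this qHTS cytotoxicity format, compounds are tested across concentrations on human lymphoblastoid cells in complete medium for 24 hours at 37 C. Viability is taken as cellular ATP measured by luciferase luminescence.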
Assay [13] in a line: Cell Viability - LYMP2-013 (AID 970). Note: nearly all actives have a fitted effect of over 55% in size. Note: potency is the fitted concentration of half-maximal effect. A digest of the protocol:
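Cytotoxicity is scored as a concentration-dependent drop in intracellular ATP in human lymphoblastoid cells after 24 hr compound exposure at 37 C. ATP is quantified by luciferase luminescence, and AC50 values come from Hill-equation modeling.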

The nature of assay [14]: Cell Viability - LYMP2-015 (AID 971). Note: nearly all actives have a fitted effect of over 55% in size. Note: potency is the fitted concentration of half-maximal effect. A digest of the protocol:
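Cells are seeded at 2500 per well and incubated 5 hr at 37 C. Compounds are added across a concentration series for 24 hr at 37 C. CellTiter-Glo is added, and luminescence is read after 30 min at room temperature.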

The nature of assay [15]: Cell Viability - LYMP2-017 (AID 972). Note: nearly all actives have a fitted effect of over 55% in size. Note: potency is the fitted concentration of half-maximal effect. The method in brief: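 Cytotoxicity is scored as a concentration-dependent drop in cellular ATP in a human lymphoblastoid line after 24 hr treatment at 37 C. Values are AC50s from Hill-equation modelling.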
Assay [16] can be described thus: Cell Viability - LYMP2-021 (AID 974). Note: potency is the fitted concentration of half-maximal effect. The method in brief:
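Loss of cellular ATP, measured with a luciferase-based CellTiter-Glo readout, serves as the toxicity signal in human lymphoblastoid cells treated for 24 hours at 37 C. Potency is reported as AC50 from a standard Hill model.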

For assay [17], the target named is Pyruvate kinase PKM (Homo sapiens) (UniProt P14618). As to the kind of experiment: qHTS Assay for Activators of Human Muscle Pyruvate Kinase (AID 954; active = well fitted curve in the direction sought with a large enough effect, not every such curve was filed as active). The method in brief:
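Screening used highly purified human pyruvate kinase M2 under submaximal activity, with PEP at its Km and ADP below Km. After an hour at room temperature, ATP was read by luciferase luminescence.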

Assay [18] deals with Alpha-galactosidase (Coffea arabica) (UniProt Q42656). As to the kind of experiment: Counterscreen for Glucocerebrosidase Inhibitors: qHTS Assay for Coffee Bean alpha-Galactosidase at pH 4.5 (AID 957). Note: series mostly up to about 77 µM. The method in brief: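 Enzyme is added first (2 nM final), then compounds titrated from 0.7 nM to 77 uM, then 80 uM 4-methylumbelliferyl alpha-D-galactopyranoside; after 20 min at room temperature a pH 10 NaOH/glycine stop precedes fluorescence reading at 365/440 nm.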
In general terms: Counterscreens check selectivity or assay interference.

Values joined by “and” are separate entries in the source; they are usually repeats but may differ in a detail not shown here. Equal values may be shown once. Records with an inconclusive call do not appear. Some compounds were tested as several samples or in several runs, with calls that do not always agree. Active and inactive are the calls of the source. Unless noted, calls come from the whole dose curve; as a rule, active = well fitted curve in the direction sought with a large enough effect; inconclusive = small, poorly fitted or top-dose-only effect, or another doubt; inactive = no such curve, though single readings can be large; an effect the other way counts as inactive or inconclusive.

Sequence of Pyruvate kinase PKM (Homo sapiens) (P14618 whole entry, looked up): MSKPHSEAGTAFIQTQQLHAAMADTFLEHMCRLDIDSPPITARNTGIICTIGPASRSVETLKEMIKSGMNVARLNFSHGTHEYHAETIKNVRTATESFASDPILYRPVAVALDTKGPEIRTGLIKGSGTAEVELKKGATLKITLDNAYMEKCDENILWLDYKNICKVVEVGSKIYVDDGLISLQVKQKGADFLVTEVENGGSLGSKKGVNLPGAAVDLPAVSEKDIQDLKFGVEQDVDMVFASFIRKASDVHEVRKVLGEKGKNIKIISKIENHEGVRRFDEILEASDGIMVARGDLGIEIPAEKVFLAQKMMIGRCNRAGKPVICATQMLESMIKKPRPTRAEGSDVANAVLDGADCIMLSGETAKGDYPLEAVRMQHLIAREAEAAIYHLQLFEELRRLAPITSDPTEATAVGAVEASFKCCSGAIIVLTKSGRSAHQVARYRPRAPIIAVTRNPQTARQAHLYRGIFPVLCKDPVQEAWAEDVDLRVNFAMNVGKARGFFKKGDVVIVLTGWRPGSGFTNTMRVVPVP
Sequence of Alpha-galactosidase (Coffea arabica) (Q42656 whole entry, looked up): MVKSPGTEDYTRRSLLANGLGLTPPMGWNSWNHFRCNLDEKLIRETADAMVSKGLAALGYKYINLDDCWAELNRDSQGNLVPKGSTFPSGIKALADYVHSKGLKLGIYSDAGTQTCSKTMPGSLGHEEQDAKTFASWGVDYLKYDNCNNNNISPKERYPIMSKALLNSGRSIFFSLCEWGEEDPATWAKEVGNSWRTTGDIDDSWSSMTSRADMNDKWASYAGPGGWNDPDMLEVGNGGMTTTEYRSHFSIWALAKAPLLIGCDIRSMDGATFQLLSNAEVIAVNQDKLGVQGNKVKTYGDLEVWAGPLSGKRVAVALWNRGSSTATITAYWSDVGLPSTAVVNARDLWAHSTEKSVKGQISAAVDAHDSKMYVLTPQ

With `ClC(Cl)(Cl)Cl`, the Potency entry in [1], in assay [2], in assay [3], in assay [4], in [5] and in assay [6] was “inactive” in each case. Further, the Potency entry in assay [7], in [8], in [9], in assay [10], in assay [11] and in assay [12] was “inactive” in each case. Moreover, the Potency result in assay [13], in [14], in [15] and in assay [16] was “inactive” throughout.
Take `O=C(O)C(Cl)(Cl)Cl`: the Potency entry in assay [1], in assay [2], in [3], in assay [4], in [5] and in assay [6] was “inactive” throughout. Moreover, the Potency result in assay [7], in [8], in assay [9], in assay [10], in assay [11] and in assay [12] was “inactive” throughout. Moreover, the Potency result in assay [13], in assay [14], in assay [15] and in assay [16] was “inactive” each time.
Consider `[O]=[Cd]`, for which the Potency result in assay [1], in assay [2], in assay [3], in assay [4], in [5] and in assay [6] was “inactive” in each case. For the same molecule, the Potency result in [7], in assay [8], in assay [9], in assay [10], in assay [11] and in [12] was “inactive” in each case. Also, the Potency result in assay [13], in assay [14], in assay [15] and in [16] was “inactive” in each case.
Turning to `[O]=[Cr](=[O])([OH])[O][Cr](=[O])(=[O])[OH]`, the Potency result in assay [1], in assay [2], in assay [3], in assay [4] and in assay [5] was “inactive” throughout. Besides, the Potency result in assay [6] is “inactive and 39.8 µM (active)”; in assay [7], “inactive and 39.8 µM (active) and 25.1 µM (active)”; in [8], 12.6 µM (active) and 20 µM (active) and 7.94 µM (active); in [9] it was 10 µM (active) and 15.8 µM (active) and 6.31 µM (active); in assay [10], 10 µM (active) and 15.8 µM (active); in [11], 10 µM (active) and 6.31 µM (active). Further, the Potency is 10 µM (active) and 12.6 µM (active) and 7.94 µM (active) in [12]; 15.8 µM (active) and 10 µM (active) in [13]; 10 µM (active) in [14]; 12.6 µM (active) in assay [15]; 12.6 µM (active) and 10 µM (active) in assay [16].
Turning to `S=C=S`, the Potency entry in assay [1], in assay [2], in [3], in [4], in [5] and in [6] was “inactive” in each case. Further, the Potency entry in [7], in assay [8], in assay [9], in assay [10], in assay [11] and in [12] was “inactive” throughout. Besides, the Potency entry in assay [13], in assay [14], in assay [15] and in assay [16] was “inactive” each time.
Take `O=C1CCO1`: the Potency result in assay [1], in [2], in [3], in assay [4], in assay [5] and in assay [6] was “inactive” in each case. The Potency entry in assay [7], in assay [8], in [9], in assay [10], in assay [11] and in [12] was “inactive” throughout. For the same molecule, the Potency entry in [13], in assay [14], in assay [15] and in assay [16] was “inactive” each time.
In the case of `C[C@H]1CCC[C@H](O)CCCCCc2cc(O)cc(O)c2C(=O)O1`, the Potency result in [1], in assay [2], in assay [3], in assay [4], in [5] and in assay [6] was “inactive” each time. Besides, the Potency result in assay [7], in assay [8], in assay [9], in assay [10], in assay [11] and in [12] was “inactive” throughout. Further, the Potency result in [13], in [14], in assay [15] and in assay [16] was “inactive” throughout.
`O=C1C=CC(=O)C=C1`: the Potency result in assay [1], in assay [2], in assay [4], in [5], in assay [6] and in assay [7] was “inactive” each time. The Potency entry in [8] and in assay [10] was “inactive” in each case. Besides, the outcome in assay [17] and in assay [18] was inactive. For the same molecule, the Potency was 50.1 µM (active) in [11]; 50.1 µM (active) in assay [12]; 39.8 µM (active) in [13]; 31.6 µM (active) in assay [14]; 50.1 µM (active) in assay [15]; 31.6 µM (active) in assay [16].
